# Most compounds without a hit are left out; they make up all but 12% or so of the library.
# BAZ2B inh: blocks human BAZ2B; 360,000 compounds, 4.4% hits; Q9UIF8; AID 504333; AlphaScreen BAZ2B-H3K14Ac peptide displacement; Potency, µM (doses to about 114 µM), inactives show at the top dose activity change, negative = inhibition, usual class: inhibitors; further: on the % scale 0 is the no-effect control and ±100 the full control effect; nearly all actives have a fitted effect of over 60% in size
#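 Inhibition is scored as reduced AlphaScreen emission. The BAZ2B/b-H3(5-23)K14Ac complex (50 nM each) in PBS pH 7.4, 0.01% Tween-20 meets compound (up to 110 uM) for 30 min at RT before bead addition.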
# JMJD2A Tudor inh: JMJD2A Tudor domain (human) inhibition | O75164 | AlphaScreen JMJD2A-Tudor / H3K4me3 peptide binding | Potency, µM (titrated, usually from 114 µM), inactives show top-dose activity change, negative = inhibition, usual class: inhibitors | 390,000 compounds, 4.4% hits; further: on the % scale 0 is the no-effect control and ±100 the full control effect; nearly all actives have a fitted effect of over 50% in size
# Sfp PPTase inh: inhibitors of Bacillus subtilis Sfp phosphopantetheinyl transferase | Potency, µM, for the others: largest response in the series, negative = inhibition, actives largely listed as inhibitors | 310,000 compounds, 3.5% hits | Biochemical Sfp PPTase activity, qHTS | Q9F4F7;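 further: the enzyme is Sfp with the accession as filed and its product quenches rhodamine fluorescence; 0% = enzyme reaction without inhibitor and -100% = no enzyme wells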
#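 With Hepes-Na pH 7.6 buffer containing 10 mM MgCl2, Sfp (15 nM) modified BHQ-2-YbbR (12.5 uM) using rhodamine-CoA (5 uM). Two reads 30 minutes apart at 525/598 nm yielded each well's rate.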
# G9a inh: blocks human histone lysine methyltransferase G9a | Q96KQ7 | G9a H3K9 monomethylation, AlphaScreen, 2 h | Potency, µM (top dose mostly 102 µM), without a hit: top-dose activity, negative = inhibition, actives largely listed as inhibitors | 350,000 compounds, 8.8% hits | AID 504332; further: on the % scale 0 is the no-effect control and ±100 the full control effect; nearly all actives have a fitted effect of over 75% in size
#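 G9a (20 nM) preincubated 15 min RT with compounds, then 500 nM biotinylated H3K9 peptide and 20 uM SAM added; 2 h RT reaction. Monomethyl-H3K9 product detected by AlphaScreen with anti-H3K9me1 antibody, streptavidin donor and anti-rabbit IgG acceptor beads.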
# TDP1 block: blocks human tyrosyl-DNA phosphodiesterase 1; 350,000 compounds, 0.28% hits; AID 485290; Potency, µM (titrated, usually from 130 µM), without a hit: at the top dose activity change, negative = inhibition, most hits filed as inhibitors; recombinant TDP1, AlphaScreen DNA substrate cleavage; further: on the % scale 0 is the no-effect control and ±100 the full control effect; nearly all actives have a fitted effect of over 40% in size
#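 Steps: enzyme plus compound, 15 min RT; add biotin/phosphotyrosine-FITC oligonucleotide (15 nM final), react 5 min; add donor/acceptor beads (10 ug/ml final), 10 min; read AlphaScreen. Tdp1 at 1 nM final.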
# HP1b chromo inh: blocks HP1-beta chromodomain binding to methylated histone tails; P83916; Potency, µM (top dose mostly 114 µM), for inactives: at the top dose activity change, negative = inhibition, usual class: inhibitors; 390,000 compounds, 0.56% hits; AlphaScreen HP1-beta / biotin-H3K9me3 peptide binding; further: nearly all actives have a fitted effect of over 70% in size
#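 Compound inhibition of the preformed complex between 50 nM HP1-beta and 50 nM biotinylated H3K9me3 peptide was read by AlphaScreen. Buffer was PBS pH 7.4 with 0.01% Tween-20. Incubations ran 30 min at room temperature, with 10 ug/mL donor/acceptor beads.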
# * = called active by the depositor; u = inconclusive; x = no result given; [ ] = dose if it differs, or a comment. The call rests on the fitted dose curve; in most records, active means well fitted curve in the direction sought with a large enough effect; inconclusive means small, poorly fitted or top-dose-only effect, or another doubt; inactive means no such curve, though single readings can be large; an effect the other way counts as inactive or inconclusive. Potency means the concentration at half of the fitted maximal effect.
SMILES,BAZ2B inh,JMJD2A Tudor inh,Sfp PPTase inh,G9a inh,TDP1 block,HP1b chromo inh
Nc1nc(-c2cccc(Br)c2)cs1,u,-32.7%,-18.6%,u,-0.9%,-5.7%
C[C@H](c1ccccc1)N1C(=O)[C@H]2[C@@H]3[C@H](O)[C@H](O)CC(=O)[C@H]3CC[C@H]2C1=O,x,x,-1.1%,x,3.7%[21 µM],x
COc1cccc(/C=N/NC(=S)Nc2cccc(S(=O)(=O)N(C)C)c2)c1,u,u,10µM*,8.91µM*,x,u
CCCC(=O)C1=C(c2ccccc2)C(C#N)(C#N)C(C#N)=C1N,50.1µM*,u,28.2µM*,25.1µM*,8.7%,-18.8%
COc1c(C)cccc1C(=O)NC(=S)Nc1ccccc1N1CCCC1,u,50.1µM*,9.4%,31.6µM*,11.1%,-3.4%
CCOC(=O)N1CCN(c2cccc(C)c2C)CC1,-4.2%,5.3%,-5.2%,7.7%,0.0%,48.5%
Cc1cc(C)n(C2CC(=O)N(c3ccc(C)c(Cl)c3)C2=O)n1 (stereo not given),5.8%,3.4%,6.7%,x,6.0%,33.9%
Cc1cc(NC(=O)CSCC(=O)Nc2ccccc2N2CCCCC2)no1,0.8%,-8.3%,x,u,-10.5%,23.6%
O=C(c1ccc2nc(N3CCCCC3)sc2c1)N1CCN(c2ccccn2)CC1,-31.0%,-29.0%,-1.7%,56.2µM*,0.0%,54.4%
Nn1cnnc1N/N=C/c1cc(Br)cc(Br)c1O,31.6µM*,89.1µM*,9.9%,24.0%[2.33 µM],12.8%,35.6%
Cc1ccc2c(c1)N(C(=O)CCC(=O)NCCCN1CCC(Cc3ccccc3)CC1)CCO2,5.3%,-23.6%,-6.1%,x,x,20.3%
CC(C)c1ccc(NC(=S)NNC(=O)C2CC2)cc1,9.8%,-14.5%,-2.1%,x,5.4%,46.1%
COc1ccc(CNC(=O)CSc2n[nH]c(-c3ccc(OC)cc3)n2)cc1,7.8%,-12.3%,x,-7.2%[59 µM],-2.7%,22.5%[57 µM]
Cc1ccccc1NC(=O)COC(=O)c1cc(S(=O)(=O)N2CCOCC2)ccc1C,14.3%,-11.4%,x,-4.0%[12.7 µM],-0.4%,34.6%
CN(C)S(=O)(=O)c1cc(NC(=O)CN2CCc3ccccc32)ccc1Cl,-14.7%,-17.4%,-26.8%,15.8µM*,5.4%,0.8%
O=C(O)Cc1sc(NC2CCCCC2)nc1-c1ccc(Cl)cc1,u,-26.0%,-14.4%,39.8µM*,6.9%,-0.7%
CCOC(=O)c1sc(NC(=O)/C=C/c2cnn(CC)c2C)c(C(=O)OCC)c1C,6.2%,-11.5%,25.1µM*,u,-1.0%,-12.7%
O=C(Nc1cc(S(=O)(=O)N2CCOCC2)ccc1O)c1ccco1,-26.8%,-3.2%,56.2µM*,41.7%[0.501 µM],-1.0%,-21.6%
O=C(NCc1ccc(Cl)cc1)C(=O)NCC(c1cccnc1)N1CCN(c2ccc(F)cc2)CC1 (stereo not given),x,u,7.6%,u,4.6%,16.7%
O=c1c2c([N+](=O)[O-])cc([N+](=O)[O-])cc2sn1-c1ccc(Br)cc1,5.01µM*,17.8µM*,8.91µM*,1.41µM*,10.3%,7.94µM*
C=C1C(=O)[C@@]23[C@H](O)C[C@@H]4C(C)(C)CC[C@H](O)[C@]4(C)[C@@H]2C[C@H](O)[C@@H]1[C@H]3O,16.0%,-5.6%,44.7µM*,-1.7%,2.7%,49.8%
C[C@@H]1[C@@H](Sc2ccccc2)CC(=O)O[C@@H]1c1ccc(-c2ccccc2)cc1,x,15.2%,-3.8%,x,3.8%,89.6%
O=c1c2c(nc3n1CCCCC3)sc1c(O)c(Br)ccc12,-4.4%,-17.9%,-22.3%,1.78µM*,-3.0%,-5.0%
Cc1ccc(-n2nc3c(=O)n(CC(=O)NCCC(C)C)nc(C)c3c2C)cc1,-2.4%,14.5%,x,2.8%[59 µM],5.6%,25.6%
CCC1CCCCN1S(=O)(=O)c1ccc(NC(=O)c2nc(S(C)(=O)=O)ncc2Cl)cc1 (stereo not given),-23.0%[57.1 µM],-29.2%,25.1µM*,39.8µM*,9.4%,-18.3%[57 µM]
SMILES,BAZ2B inh,JMJD2A Tudor inh,Sfp PPTase inh,G9a inh,TDP1 block,HP1b chromo inh
Cc1cc(Cl)ccc1OCc1cc(=O)n2c3c(sc2n1)CCCC3,-2.7%,5.0%,x,2.0%[59 µM],1.3%,50.9%
O=C(c1ccco1)N1CCC2(CC1)CN(c1ccccn1)C2,x,x,0.2%,41.8%[12.7 µM],x,x
O=[N+]([O-])c1cc2oc3c(c2c(C=NCc2ccncc2)c1O)CCCC3,35.5µM*,56.2µM*,u,u,5.5%,u
COc1ccc(C(=O)CSc2nccn2C)cc1,-29.7%,-11.6%,56.2µM*,50.1µM*,12.1%,4.3%
COC(=O)c1cc2sccc2n1CC(=O)Nc1cc(Cl)ccc1OC,-0.1%,5.5%,x,-19.0%[59 µM],-4.9%,23.6%
COCCn1c(=O)c(-c2ccc(Cl)cc2)nc2cnc(OC)nc21,x,x,3.9%,8.8%[12.7 µM],x,x
C=CCn1c(-c2cccn(Cc3cccc(Cl)c3)c2=O)n[nH]c1=S,-2.8%,20µM*,4.8%,11.2µM*,-3.1%,7.9%
OC(c1ccccn1)(c1ccccn1)c1ccccn1,22.4µM*,56.2µM*,u,-6.9%[59 µM],2.6%,36.8%
CCOc1ccc(NC(=O)Cn2nnc(-c3ccccc3NC(=O)c3cccs3)n2)cc1,-27.6%,56.2µM*,u,-13.7%,0.7%,-5.2%
CCC(=O)C(C(=O)OC)[C@H](CCc1ccccc1)NC(=O)OC (stereo not given in full),x,x,9.7%,x,11.2%,x
CC(=O)C1=C(O)C(=O)N(c2ccc(O)cc2)C1c1ccccc1[N+](=O)[O-] (stereo not given),-27.9%,-7.5%,35.5µM*,14.1µM*,x,-3.1%
O=C(CSc1nnc(-c2ccc(OC(F)F)cc2)o1)NC(=O)NCc1ccco1,50.1µM*,u,5.6%,u,-7.7%,10.2%
CC(C)Sc1nc2ccccc2[nH]1,-3.7%,1.6%,21.1%,56.2µM*,1.8%,61.9%
CN1C(=O)NC(c2ccc([N+](=O)[O-])cc2)C2=C1CC(C)(C)CC2=O (stereo not given),-10.4%,-10.7%,6.0%,9.8%,x,21.0%
CCOC(=O)COc1c(-c2ccc(OC)cc2)oc2ccccc2c1=O,41.9%,29.4%,u,4.8%[59 µM],4.4%,125.1%
CCOCC(O)CNc1ccccc1 (stereo not given),9.5%,-4.3%,-0.9%,-6.8%[59 µM],7.0%,24.3%
Cc1cc(C)cc(NC(=O)CCS(=O)(=O)c2ccc3nc(C)sc3c2)c1,-10.1%,-9.5%,x,-4.2%[59 µM],0.0%,28.1%
O=C(NCc1cccc(Cl)c1)c1ccc(NC(=O)N2CC3CCCN3c3ccccc32)cc1 (stereo not given),u,u,x,10µM*,10.5%,-12.5%
Cc1ccc(NCCc2ccc(C)nc2)cc1,-19.1%,-34.2%,10.7%,50.1µM*,6.0%,-7.8%
S=c1nn[nH]c2ccccc12,x,11.2µM*,x,x,x,-13.1%
